The source of these data is PubChem BioAssay (Tox21).

The target in assay [1] is Estrogen receptor beta (Homo sapiens) (UniProt Q92731). The assay can be described thus: qHTS assay to identify small molecule antagonists of the estrogen receptor beta (ER-beta) signaling pathway (AID 1259378; active means well fitted inhibition curve with a large enough effect in the signal ratio in the repeat runs, not every such curve was filed as active; the % refers to the signal ratio). The method in brief: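 ER-beta-UAS-bla HEK293T (GripTite) cells in 2% charcoal-stripped FBS medium were preincubated 6 hr at 37C, dosed with compound, then stimulated with 1 nM E2 (final) for 16 hr; beta-lactamase reporter read by B/G FRET fluorescence after 2 hr substrate loading.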
Sequence of Estrogen receptor beta (Homo sapiens) (Q92731 whole entry, looked up): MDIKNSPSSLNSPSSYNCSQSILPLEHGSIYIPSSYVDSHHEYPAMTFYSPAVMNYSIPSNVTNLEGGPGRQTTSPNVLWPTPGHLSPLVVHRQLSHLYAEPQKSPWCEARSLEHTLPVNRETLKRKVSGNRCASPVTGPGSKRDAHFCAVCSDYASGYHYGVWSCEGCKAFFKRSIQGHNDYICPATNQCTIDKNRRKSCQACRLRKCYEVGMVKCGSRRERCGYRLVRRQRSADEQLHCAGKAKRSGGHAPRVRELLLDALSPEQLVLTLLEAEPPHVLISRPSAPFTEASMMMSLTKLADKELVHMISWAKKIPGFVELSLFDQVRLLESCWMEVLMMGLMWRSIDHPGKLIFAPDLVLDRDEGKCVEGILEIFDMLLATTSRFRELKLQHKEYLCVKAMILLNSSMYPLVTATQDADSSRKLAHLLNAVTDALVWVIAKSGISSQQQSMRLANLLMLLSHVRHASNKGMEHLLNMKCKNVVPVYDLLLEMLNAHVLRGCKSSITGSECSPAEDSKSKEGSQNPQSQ
(qHTS replaces the single test concentration by a dilution series.)

The nature of assay [2]: qHTS assay to identify small molecule agonists of the androgen receptor (AR) signaling pathway in the presence of an antagonist - cell viability counter screen (AID 1259379).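 Further: MDA-kb2 human breast cancer cells carrying an MMTV luciferase reporter; series mostly up to about 92 µM; nearly all actives have a fitted effect of over 25% in size.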 In short, it runs like this:
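Cytotoxicity is assessed by CellTiter-Fluor in MDA-kb2 cells carrying an MMTV-driven luciferase reporter. Cells receive 3.0uM nilutamide plus compounds at 15 concentrations and incubate 16 hr at 37C without CO2 before fluorescence reading.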

Assay [3] can be described thus: qHTS assay to identify small molecule agonists of the estrogen receptor beta (ER-beta) signaling pathway - cell viability counter screen (AID 1259380). Further: nearly all actives have a fitted effect of over 30% in size. Further: potency means the concentration at half of the fitted maximal effect. In short, it runs like this: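 Cytotoxicity is measured in parallel with the reporter screen: after 16 hr compound exposure at 37C and a 2 hr LiveBLAzer step, CellTiter-Glo is added to the same ER-beta-UAS-bla HEK293T wells and luminescence read after 30 min.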

Assay [4] can be described thus: qHTS assay to identify small molecule antagonists of the estrogen receptor beta (ER-beta) signaling pathway - cell viability counter screen (AID 1259382). Further: series mostly up to about 92 µM; nearly all actives have a fitted effect of over 55% in size. The method in brief: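 Cytotoxicity counter screen multiplexed with the beta-lactamase antagonist assay: GripTite HEK293T ER-beta-bla cells were treated 16 hr with test chemicals in the presence of 1nM 17-beta-estradiol, and viability was measured by CellTiter-Glo.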

The nature of assay [5]: qHTS assay to identify small molecule agonists or antagonists of the thyroid stimulating hormone receptor (TSHR) signaling pathway - wild type cell line counter screen (AID 1259384; calls by dose curve). In short, it runs like this:
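Wild-type HEK293 cells were plated 18 h at 37 C/5% CO2, pin-dosed with compound plus Ro20-1724 medium, held 30 min at room temperature, then given cAMP-d2 and anti-cAMP-cryptate; fluorescence was read after 1 h. Fifteen concentrations, triplicate.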

Assay [6] deals with Thyrotropin receptor (Homo sapiens) (UniProt P16473). The assay can be described thus: qHTS assay to identify small molecule antagonists of the thyroid stimulating hormone receptor (TSHR) signaling pathway (AID 1259385; calls by dose curve; further: nearly all actives have a fitted effect of over 20% in size). The method in brief:
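TSHR-HEK293 cells were plated and held 18 h at 37C/5% CO2, then given compound plus Ro20-1724 and stimulated with TSH at 1.5 ng/mL final. After 30 min at room temperature, cAMP was detected with cAMP-d2/anti-cAMP-cryptate (1 h) by fluorescence.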

The nature of assay [7]: qHTS assay to identify small molecule agonists of the estrogen receptor alpha (ER-alpha) signaling pathway in the presence of an antagonist - cell viability counter screen (AID 1259386).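 Further: cells exposed to compounds for 22 h at 37 °C before the viability read; nearly all actives have a fitted effect of over 30% in size.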 Further: potency means the concentration at half of the fitted maximal effect. The method in brief:
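Cytotoxicity was measured in parallel with the ERE-luciferase agonist screen, in the same wells. The cells were VM7Luc4E2, which endogenously express ER-alpha, and treatment was with compounds plus 10.0nM ICI-182,780 for 22hr.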

Assay [8] concerns the target Androgen receptor (Homo sapiens) (UniProt P10275). Nature of the assay: qHTS assay to identify small molecule agonists of the androgen receptor (AR) signaling pathway in the presence of an antagonist (AID 1259381; calls by dose curve; further: nearly all actives have a fitted effect of over 15% in size; further: potency means the concentration at half of the fitted maximal effect). The method in brief:
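Agonist-mode confirmation screen: human MDA-kb2 cells stably expressing luciferase under an MMTV promoter bearing AR and GR response elements, co-treated with 3.0uM nilutamide (final). Luminescence measured after 16hr compound incubation.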

The target in assay [9] is Estrogen receptor (Homo sapiens) (UniProt P03372). The assay can be described thus: qHTS assay to identify small molecule agonists of the estrogen receptor alpha (ER-alpha) signaling pathway in the presence of an antagonist (AID 1259383; calls by dose curve; further: nearly all actives have a fitted effect of over 15% in size; further: potency means the concentration at half of the fitted maximal effect). In short, it runs like this: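 Agonist-mode confirmation in the presence of the ER antagonist ICI-182,780 at 10.0nM final. Breast-derived VM7Luc4E2 reporter cells were exposed to compounds for 22hr, and ERE-driven luciferase was quantified by luminescence.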
Sequence of Estrogen receptor (Homo sapiens) (P03372 whole entry, looked up): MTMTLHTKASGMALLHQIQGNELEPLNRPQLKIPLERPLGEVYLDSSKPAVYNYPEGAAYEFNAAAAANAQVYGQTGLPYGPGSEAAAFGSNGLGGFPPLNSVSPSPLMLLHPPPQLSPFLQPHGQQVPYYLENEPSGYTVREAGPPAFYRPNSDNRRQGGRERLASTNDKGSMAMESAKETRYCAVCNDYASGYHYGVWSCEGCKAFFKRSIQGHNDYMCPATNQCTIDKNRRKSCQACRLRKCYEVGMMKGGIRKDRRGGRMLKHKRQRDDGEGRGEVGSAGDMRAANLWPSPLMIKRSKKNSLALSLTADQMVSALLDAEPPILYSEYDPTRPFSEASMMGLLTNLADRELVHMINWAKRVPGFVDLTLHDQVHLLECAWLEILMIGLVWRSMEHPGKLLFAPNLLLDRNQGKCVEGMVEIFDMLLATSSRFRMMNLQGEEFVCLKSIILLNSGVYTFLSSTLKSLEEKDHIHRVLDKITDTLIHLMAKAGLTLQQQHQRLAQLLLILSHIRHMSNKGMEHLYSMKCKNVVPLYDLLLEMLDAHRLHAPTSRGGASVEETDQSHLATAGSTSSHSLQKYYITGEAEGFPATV

Unmarked numbers belong to inactive results. Records with an inconclusive call do not appear. Calls of active or inactive are those of the source. Unless noted, the call rests on the fitted dose curve; in most records, active means well fitted curve in the direction sought with a large enough effect in the repeat runs; inconclusive means weak or mixed curves; inactive means no such curve, though single readings can be large; an effect the other way counts as inactive or inconclusive.

Sequence of Androgen receptor (Homo sapiens) (P10275 whole entry, looked up): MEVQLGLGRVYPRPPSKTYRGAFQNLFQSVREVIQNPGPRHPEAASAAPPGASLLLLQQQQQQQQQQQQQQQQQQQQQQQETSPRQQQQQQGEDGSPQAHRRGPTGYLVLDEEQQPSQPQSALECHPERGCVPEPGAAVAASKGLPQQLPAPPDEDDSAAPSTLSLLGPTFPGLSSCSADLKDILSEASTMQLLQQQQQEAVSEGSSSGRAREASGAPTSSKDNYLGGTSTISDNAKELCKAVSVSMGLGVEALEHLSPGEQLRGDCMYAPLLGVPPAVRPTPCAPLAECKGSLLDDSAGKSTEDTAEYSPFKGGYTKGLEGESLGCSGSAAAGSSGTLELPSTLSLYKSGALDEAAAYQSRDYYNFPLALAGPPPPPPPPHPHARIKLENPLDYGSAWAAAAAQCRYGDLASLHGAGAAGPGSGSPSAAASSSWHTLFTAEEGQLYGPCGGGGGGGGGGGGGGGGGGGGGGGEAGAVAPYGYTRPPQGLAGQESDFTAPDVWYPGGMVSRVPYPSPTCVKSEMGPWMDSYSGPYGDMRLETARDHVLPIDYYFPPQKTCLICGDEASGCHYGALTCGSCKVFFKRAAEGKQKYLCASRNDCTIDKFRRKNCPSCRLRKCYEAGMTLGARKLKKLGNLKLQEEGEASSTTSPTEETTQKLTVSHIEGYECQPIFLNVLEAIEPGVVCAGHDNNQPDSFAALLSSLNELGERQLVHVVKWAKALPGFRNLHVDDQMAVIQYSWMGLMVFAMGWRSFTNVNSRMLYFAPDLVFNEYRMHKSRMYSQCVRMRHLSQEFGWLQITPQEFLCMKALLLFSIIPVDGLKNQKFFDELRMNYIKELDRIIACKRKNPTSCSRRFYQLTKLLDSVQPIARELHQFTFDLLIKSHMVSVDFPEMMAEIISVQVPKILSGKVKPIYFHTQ
Sequence of Thyrotropin receptor (Homo sapiens) (P16473 whole entry, looked up): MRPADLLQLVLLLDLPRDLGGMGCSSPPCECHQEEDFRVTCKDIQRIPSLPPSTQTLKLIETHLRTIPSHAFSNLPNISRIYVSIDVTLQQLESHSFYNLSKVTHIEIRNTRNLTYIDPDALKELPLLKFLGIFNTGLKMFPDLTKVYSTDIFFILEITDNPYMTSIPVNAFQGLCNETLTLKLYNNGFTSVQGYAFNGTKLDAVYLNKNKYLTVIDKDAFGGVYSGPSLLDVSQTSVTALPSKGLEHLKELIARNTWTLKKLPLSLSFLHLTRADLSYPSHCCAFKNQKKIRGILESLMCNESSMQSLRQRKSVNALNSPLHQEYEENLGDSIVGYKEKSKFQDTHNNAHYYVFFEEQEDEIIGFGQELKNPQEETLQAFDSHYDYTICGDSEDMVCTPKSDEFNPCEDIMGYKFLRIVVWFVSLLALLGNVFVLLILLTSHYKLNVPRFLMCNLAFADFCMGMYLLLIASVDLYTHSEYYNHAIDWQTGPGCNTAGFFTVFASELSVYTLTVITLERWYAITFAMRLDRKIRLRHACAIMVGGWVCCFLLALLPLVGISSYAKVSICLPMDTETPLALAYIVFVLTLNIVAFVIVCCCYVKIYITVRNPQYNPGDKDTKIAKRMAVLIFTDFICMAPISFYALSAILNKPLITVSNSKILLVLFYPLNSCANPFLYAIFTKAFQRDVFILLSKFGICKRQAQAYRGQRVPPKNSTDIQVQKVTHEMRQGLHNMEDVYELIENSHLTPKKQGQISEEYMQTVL

For `CCOP(=O)(OCC)Oc1ccc([N+](=O)[O-])cc1`, the Potency result in [1], in [2], in assay [3], in assay [4], in assay [6] and in assay [7] was “inactive” in each case. For the same compound, in assay [5], the call was inactive.

For `O=S1OC[C@@H]2[C@H](CO1)[C@]1(Cl)C(Cl)=C(Cl)[C@@]2(Cl)C1(Cl)Cl` (stereo partly drawn), the Potency entry in assay [2], in [3], in assay [8], in assay [4], in [9] and in [7] was “inactive” in each case. For the same compound, the outcome in [5] was inactive.

Take `C=CCCl`: the Potency entry in assay [2], in [3], in [4], in assay [9], in assay [6] and in assay [7] was “inactive” each time. Besides, the outcome in [5] was inactive.

`CCCCc1c(C)nc(NCC)nc1OS(=O)(=O)N(C)C`: the Potency result in [2], in assay [3], in assay [4], in [9] and in [6] was “inactive” each time. For the same compound, in assay [5], the result was inactive. Besides, the Potency in [7] is 48.6 µM (active).

Take `CNP(=O)(OC)Oc1ccc(C(C)(C)C)cc1Cl` (stereo not drawn): the Potency result in assay [2], in [3], in assay [4], in assay [9], in [6] and in assay [7] was “inactive” in each case. In assay [5], the outcome was inactive.

`CNC(C)Cc1ccccc1OC` (stereo not drawn): the Potency entry in assay [2], in [3], in [4], in assay [9], in assay [6] and in [7] was “inactive” in each case. For the same compound, the compound was classed as inactive in assay [5].

As for `BrCCCCBr`, the Potency entry in [2], in assay [3], in assay [4], in [9], in assay [6] and in assay [7] was “inactive” in each case. Also, in [5], the outcome was inactive.

Take `COC(=O)C(C)N(C(=O)Cc1ccccc1)c1c(C)cccc1C` (stereo not drawn): the Potency result in [2], in assay [8], in assay [9], in assay [6] and in assay [7] was “inactive” throughout. Besides, the Potency in assay [3] was 61.1 µM (active). For the same compound, the outcome in assay [5] was inactive.

Take `Sc1ccccc1Cl`: the Potency entry in assay [2], in assay [3], in assay [8], in assay [4], in assay [9] and in assay [6] was “inactive” each time. In assay [7], the Potency entry was “inactive”. Besides, the call in assay [5] was inactive.

As to `CCOC(=O)C(Cl)C(C)=O` (stereo not drawn), the Potency result in assay [2], in [3], in [4], in assay [9], in [6] and in assay [7] was “inactive” in each case. For the same compound, the outcome in assay [5] was inactive.

Turning to `O=NN1CCCCCC1`, the Potency result in assay [2], in [3], in assay [8], in assay [4], in [9] and in [6] was “inactive” throughout. In [7], the Potency result is “inactive”. In addition, the outcome in assay [5] was inactive.

As for `N#Cc1ccc(Cl)cc1`, the Potency entry in assay [2], in [3], in assay [4], in assay [9], in [6] and in assay [7] was “inactive” throughout. For the same compound, in assay [5], the compound was called inactive.

Consider `CCCC(=O)Cl`, for which the Potency entry in assay [2], in assay [3], in [4], in assay [9], in [6] and in assay [7] was “inactive” in each case. Besides, the compound was called inactive in [5].

Consider `OCCCBr`, for which the Potency entry in assay [2], in assay [3], in [4], in assay [9], in assay [6] and in [7] was “inactive” in each case. Also, in assay [5], the compound was classed as inactive.

As to `Cl/C=C\Cl`, the Potency result in assay [2], in [3], in assay [4], in assay [9], in assay [6] and in [7] was “inactive” each time. In assay [5], the compound was called inactive.

For `O=C(C(Cl)(Cl)Cl)C(Cl)(Cl)Cl`, the Potency result in [2], in assay [3], in [8], in assay [4], in assay [9] and in assay [7] was “inactive” in each case.

With `C[C@]12CC[C@H]3[C@@H](CCC4=CC(=O)CC[C@@H]43)[C@@H]1CC[C@@H]2OC(=O)CCC1CCCCC1`, the Potency entry in [2], in assay [3], in [4] and in [7] was “inactive” each time. The Potency is 0.0422 µM (active) in [8] and 1.68 µM (active) in assay [9].

For `NNC(=O)c1cccnc1`, the Potency result in [2], in [3], in [4], in [9], in assay [6] and in [7] was “inactive” in each case. For the same compound, the compound was classed as inactive in assay [5].

For the compound `CCN(C)N=O`, the Potency result in [2], in assay [3], in assay [4], in assay [9], in [6] and in assay [7] was “inactive” each time. In addition, in assay [5], the compound was called inactive.
